The text below walks through data of the supplement of paper PMC9262897, “Low-cost anti-mycobacterial drug discovery using engineered E. coli” (Nature Communications, 2022).

Structures can show the parent of a compound that is named as a salt. ± gives the standard deviation of the averaged measurements.

The subject of this assay is E. coli TESEC Alr+ wild-type control. The experiment in a line: growth (OD600 after 10 h); higher = more growth (less inhibition). To be noted: compound 0.1 mM; raw OD600 reference: median of DMSO wells 0.49, cell-free background 0.052. How it is done:
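TESEC Mtb Alr E. coli (ΔaraC ΔtolC ΔentC Δalr ΔdadX, arabinose-inducible Mtb Alr) or the Alr+ wild-type control strain, grown in defined M9-fructose medium without D-alanine in 96-well plates with Prestwick library compounds at 0.1 mM and 1% DMSO. Low Alr induction is 0.1 µM arabinose and high induction is 10 mM arabinose.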
In turn, `NCCCNCCSP(=O)(O)O` [Amifostine] displayed a growth of 0.627 ± 0.013.

Turning to `O=P1(NCCCl)OCCCN1CCCl` (stereo not given) [Ifosfamide], the growth came out at 0.517 ± 0.077.

Consider `O[C@@H]1CCCC[C@H]1N1CCC(c2ccccc2)CC1` [L(-)-vesamicol hydrochloride], for which the growth stood at 0.521 ± 0.091.

On to `CCOC(=O)c1cncn1[C@H](C)c1ccccc1` [Etomidate], for which the growth came to 0.397 ± 0.013.

In turn, `Cc1cccc(C)c1NC1=NCCCS1` [Xylazine] gave a growth of 0.487 ± 0.05.

Compound `CC[C@@H](CO)NC(=O)[C@@H]1C=C2c3cccc4[nH]cc(c34)C[C@H]2N(C)C1` [Methylergometrine maleate] yielded a growth of 0.523 ± 0.018.

Turning to `CCC(=O)O[C@@](Cc1ccccc1)(c1ccccc1)[C@@H](C)CN(C)C` [Levopropoxyphene napsylate], the growth was 0.566 ± 0.042.

Take `C(#CCN1CCCC1)CN1CCCC1` [Tremorine dihydrochloride]: the growth stood at 0.696 ± 0.067.

Regarding `C[C@]12CC[C@@H](O)C[C@@H]1CC[C@@H]1[C@@H]2CC[C@]2(C)C(=O)CC[C@@H]12` [Androsterone], the growth was 0.291 ± 0.016.

In the case of `COc1ccc(OC)c(C(O)C(C)N)c1` (stereo not given) [Methoxamine hydrochloride], the growth came to 0.458 ± 0.037.

As for `C[C@]12Cc3c[nH]nc3C[C@@H]1CC[C@@H]1[C@@H]2CC[C@@]2(C)[C@H]1CC[C@]2(C)O` [Stanozolol], the growth came out at 0.47 ± 0.038.

In turn, `C[N+]1(C)CCOC(O)(c2ccc(-c3ccc(C4(O)C[N+](C)(C)CCO4)cc3)cc2)C1` (stereo not given) [Hemicholinium bromide] displayed a growth of 0.559 ± 0.071.

For the compound `CN(C)[C@@H]1C(=O)C(C(N)=O)=C(O)[C@@]2(O)C(=O)C3=C(O)c4c(O)ccc(Cl)c4[C@@](C)(O)[C@H]3C[C@@H]12` [Chlortetracycline hydrochloride], the growth was determined as 0.0491 ± 0.00036.

In turn, `NCC1(CC(=O)O)CCCCC1` [Gabapentin] showed a growth of 0.565 ± 0.076.

Consider `CCC1(CC)C(=O)C=CNC1=O` [Pyrithyldione], for which the growth worked out at 0.458 ± 0.024.

Consider `C[C@@H]1CN([C@H]2CC[C@](C#N)(c3ccc(F)cc3)CC2)CC[C@]1(C(=O)O)c1ccccc1` [Levocabastine hydrochloride], for which the growth is 0.49 ± 0.026.

Regarding `O=P1(N(CCCl)CCCl)NCCCO1` (stereo not given) [Cyclophosphamide], the growth was 0.57 ± 0.069.

`O=C1CC[C@@]2(O)[C@H]3Cc4ccc(O)c5c4[C@@]2(CCN3CC2CC2)[C@H]1O5` [Naltrexone hydrochloride dihydrate]: the growth turned out to be 0.496 ± 0.022.

In turn, `CCNCC(O)c1cccc(O)c1` (stereo not given) [Etilefrine hydrochloride] registered a growth of 0.446 ± 0.011.

For `CC(=O)O[C@H]1C[C@@H]2CC[C@@H]3[C@H](CC[C@@]4(C)[C@H]3C[C@H]([N+]3(C)CCCCC3)[C@@H]4OC(C)=O)[C@@]2(C)C[C@@H]1[N+]1(C)CCCCC1` [Pancuronium bromide], the growth came to 0.506 ± 0.021.

For the compound `CC(C)CC(N(C)C)C1(c2ccc(Cl)cc2)CCC1` (stereo not given) [Sibutramine HCl], the growth worked out at 0.602 ± 0.091.

For the compound `CN1[C@@H]2CC[C@H]1C[C@@H](OC1c3ccccc3CCc3ccccc31)C2` [Deptropine citrate], the growth stood at 0.04883 ± 0.00038.

With `C[C@]12COC(=O)C[C@@H]1CC[C@@H]1[C@@H]2CC[C@@]2(C)[C@H]1CC[C@]2(C)O` [Oxandrolone], the growth is 0.435 ± 0.042.

For the compound `CC(N)C(O)c1ccccc1` (stereo not given) [Phenylpropanolamine hydrochloride], the growth came out at 0.527 ± 0.077.

Consider `COc1ccc(Cc2nccc3cc(OC)c(OC)cc23)cc1OC` [Papaverine hydrochloride], for which the growth is 0.579 ± 0.04.

As to `C[N+]12CCC(CC1)C(OC(=O)C(O)(c1ccccc1)c1ccccc1)C2` (stereo not given) [Clidinium bromide], the growth worked out at 0.611 ± 0.031.

`COc1cc([C@@H]2c3cc4c(cc3[C@H](O)[C@H]3COC(=O)[C@H]23)OCO4)cc(OC)c1OC` [Podophyllotoxin] had a growth of 0.545 ± 0.085.

The compound `CC(C)(C)NCC(O)c1ccccc1Cl` (stereo not given) [Tulobuterol] came in with a growth of 0.507 ± 0.082.

The compound `Oc1ccc2c3c1O[C@H]1[C@@H](O)CC[C@@]4(O)[C@@H](C2)N(CC2CCC2)CC[C@]314` [Nalbuphine hydrochloride] displayed a growth of 0.515 ± 0.011.

`C[C@]12CCC(=O)C(O)=C1CC[C@@H]1[C@@H]2CC[C@]2(C)C(=O)CC[C@@H]12` [Formestane] returned a growth of 0.392 ± 0.026.

With `C[C@@]12N[C@@H](Cc3ccccc31)c1ccccc12` [(-)-MK 801 hydrogen maleate], the growth amounted to 0.564 ± 0.017.

As to `CN1C[C@H](C(=O)N[C@]2(C)O[C@@]3(O)[C@@H]4CCCN4C(=O)[C@H](Cc4ccccc4)N3C2=O)C[C@@H]2c3cccc4[nH]cc(c34)C[C@H]21` [Dihydroergotamine tartrate], the growth was 0.1077 ± 0.001.

`C[C@]12CC[C@H](O)C[C@H]1CC[C@@H]1[C@@H]2C[C@@H](O)[C@]2(C)[C@@H](C3=CC(=O)OC3)CC[C@]12O` [Digoxigenin] came in with a growth of 0.491 ± 0.031.

In turn, `COc1ccc(CN2CCNCC2)c(OC)c1OC` [Trimetazidine dihydrochloride] showed a growth of 0.584 ± 0.012.

In the case of `O=[N+]([O-])O[C@H]1CO[C@H]2[C@@H]1OC[C@H]2O[N+](=O)[O-]` [Isosorbide dinitrate], the growth was 0.474 ± 0.092.

Turning to `Fc1ccc(C(OCCN2CCN(CCCc3ccccc3)CC2)c2ccc(F)cc2)cc1`, the growth was 0.04777 ± 0.00025.

Consider `Cc1cc(C(C#N)c2ccc(Cl)cc2)c(Cl)cc1NC(=O)c1cc(I)cc(I)c1O` (stereo not given) [Closantel], for which the growth is 0.128 ± 0.012.

For the compound `CCN[C@@H](C)Cc1cccc(C(F)(F)F)c1` [Dexfenfluramine hydrochloride], the growth came out at 0.466 ± 0.025.

Regarding `S=C(NC1CCCCC1)N1CCC(c2cnc[nH]2)CC1` [Thioperamide maleate], the growth was found to be 0.561 ± 0.066.

In turn, `CN1[C@@H]2CC[C@H]1C[C@@H](OC(=O)[C@H](CO)c1ccccc1)C2` [Hyoscyamine (L)] displayed a growth of 0.468 ± 0.045.
